Experimental data as given in the supplement of paper PMC10849652.
About 8,800 targets were measured; listed, in parts, are those with a hit and a random draw of the rest. About 0.5% of all pairs of compound and target were hits.

Experiments:
Test in all cases: log2 fold change, soluble protein after heating vs DMSO (PISA); higher = thermal stabilisation; K562 lysate, 10 uM; active = over 0.2 and 3.5 SD of the protein, either way, in both replicates (recomputed)
[1] = compound: C#Cc1cccc(Nc2ncnc3cc(OCCOC)c(OCCOC)cc23)c1 [erlotinib]
How it was run: (§1)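 Soluble protein was defined as the supernatant remaining after 21,000xg for 90 min, following pooling of heated aliquots and adjustment to 0.5% NP-40 at 4°C. Before that, crude K562 extract at 1 mg/mL protein in PBS pH 7.4 with 1 mM MgCl2 was treated with 10 μM compound for 30 min and heated for 3 min across 48°C-58°C. Quantification used TMTpro 16plex LC-MS/MS with channel sums equalised, and values are log-two fold changes in thermal stability relative to solvent controls from duplicates.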

[2] = compound: C/C(=N\NC(=O)C1=CC(=CC=C1)S(=O)(=O)N2CCOCC2)/C3=C(C=CC(=C3)Cl)O
How it was run: as §1

[3] = compound: C1=CC(=CC=C1C2=NC3=C(N2)C=C(C=C3)C(=O)N)OC4=CC=C(C=C4)Cl
How it was run: as §1

[4] = compound: C1=CC2=C(C=CC(=C2)/C=C\3/C(=O)NC(=NCC4=CC=CS4)S3)N=C1
How it was run: as §1

[5] = compound: C1=CC2=NC=CN=C2C=C1/C=C/3\C(=O)NC(=O)S3
How it was run: as §1

[6] = compound: C1=CC=C(C=C1)C2=NC(=C(N2)C3=CC=NC=C3)C4=CC(=C(C=C4)Cl)O
How it was run: as §1

[7] = compound: C1=CC=C2C(=C1)C3=NNC4=CC=CC(=C43)C2=O
How it was run: as §1

[8] = compound: C1CCN(C1)C(=O)NC2=CC=CC(=C2)NC3=NC=C(C(=N3)NCCC4=CN=CN4)Br
How it was run: as §1

[9] = compound: C1CN(CCC1(CC2=CC=C(C=C2)Cl)N)C3=NC=NC4=C3C=CN4
How it was run: as §1

[10] = compound: C1COCCN1CCN2C3=CC=CC=C3N=C2NC(=O)C4=CC(=CC=C4)[N+](=O)[O-] [IRAK-1-4 Inhibitor I]
How it was run: as §1

Measured: log2 fold change

BTK isoform 2 (UniProt Q06187)
UniProt Q06187, sequence (Q06187 whole entry, looked up): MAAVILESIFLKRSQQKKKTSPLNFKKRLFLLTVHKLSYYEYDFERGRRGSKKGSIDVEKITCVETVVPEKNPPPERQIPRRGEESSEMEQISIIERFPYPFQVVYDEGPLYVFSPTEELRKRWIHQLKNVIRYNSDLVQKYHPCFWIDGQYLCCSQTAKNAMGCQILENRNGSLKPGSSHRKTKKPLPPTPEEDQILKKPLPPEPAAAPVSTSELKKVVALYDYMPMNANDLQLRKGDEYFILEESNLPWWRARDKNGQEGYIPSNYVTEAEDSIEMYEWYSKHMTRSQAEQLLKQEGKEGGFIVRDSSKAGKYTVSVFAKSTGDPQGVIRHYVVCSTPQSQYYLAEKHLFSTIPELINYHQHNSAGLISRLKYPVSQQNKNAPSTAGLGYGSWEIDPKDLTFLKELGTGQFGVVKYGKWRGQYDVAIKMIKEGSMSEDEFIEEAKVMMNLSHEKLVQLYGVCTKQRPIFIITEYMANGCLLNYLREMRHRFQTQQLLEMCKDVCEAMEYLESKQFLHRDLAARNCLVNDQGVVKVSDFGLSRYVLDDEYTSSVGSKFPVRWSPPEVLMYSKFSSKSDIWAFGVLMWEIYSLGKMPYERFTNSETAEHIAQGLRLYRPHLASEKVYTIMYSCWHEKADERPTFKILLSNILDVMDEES
inactive: [1] 0.002 | [2] 0.017 | [3] -0.046 | [4] 0.031 | [5] 0.025 | [6] -0.005 | [7] -0.05 | [8] 0.077 | [9] -0.052 | [10] -0.017

CDK16 isoform 2 (UniProt Q00536)
inactive: [1] -0.061 | [2] 0.002 | [3] 0.016 | [4] 0 | [5] -0.005 | [6] -0.017 | [7] 0.151 | [8] 0.004 | [9] -0.007 | [10] 0.03

AURKA (UniProt O14965)
inactive: [1] 0.111 | [2] -0.028 | [3] -0.033 | [4] 0.008 | [5] 0 | [6] -0.039 | [7] 0.359 | [8] 0.483 | [9] -0.004 | [10] 0.129

CHD5 (UniProt Q8TDI0)
inactive: [1] 0.008 | [2] -0.004 | [3] -0.031 | [4] 0.056 | [5] -0.035 | [6] 0.043 | [7] -0.072 | [8] 0.058 | [9] -0.003 | [10] -0.016

BORCS5 (UniProt Q969J3)
inactive: [1] -0.014 | [2] -0.027 | [3] 0.016 | [4] 0.015 | [5] -0.036 | [6] -0.017 | [7] -0.012 | [8] 0.029 | [9] 0.128 | [10] 0.004

BSDC1 (UniProt Q9NW68)
inactive: [1] -0.002 | [2] 0.01 | [3] -0.039 | [4] 0.046 | [5] -0.025 | [6] -0.024 | [7] 0.036 | [8] -0.029 | [9] 0 | [10] 0.059

CD63 (UniProt P08962)
inactive: [1] -0.042 | [2] 0.026 | [3] -0.031 | [4] 0.047 | [5] 0.057 | [6] -0.114 | [7] -0.038 | [8] 0.018 | [9] -0.016 | [10] 0.066

BRAT1 (UniProt Q6PJG6)
UniProt Q6PJG6, sequence (Q6PJG6 whole entry, looked up): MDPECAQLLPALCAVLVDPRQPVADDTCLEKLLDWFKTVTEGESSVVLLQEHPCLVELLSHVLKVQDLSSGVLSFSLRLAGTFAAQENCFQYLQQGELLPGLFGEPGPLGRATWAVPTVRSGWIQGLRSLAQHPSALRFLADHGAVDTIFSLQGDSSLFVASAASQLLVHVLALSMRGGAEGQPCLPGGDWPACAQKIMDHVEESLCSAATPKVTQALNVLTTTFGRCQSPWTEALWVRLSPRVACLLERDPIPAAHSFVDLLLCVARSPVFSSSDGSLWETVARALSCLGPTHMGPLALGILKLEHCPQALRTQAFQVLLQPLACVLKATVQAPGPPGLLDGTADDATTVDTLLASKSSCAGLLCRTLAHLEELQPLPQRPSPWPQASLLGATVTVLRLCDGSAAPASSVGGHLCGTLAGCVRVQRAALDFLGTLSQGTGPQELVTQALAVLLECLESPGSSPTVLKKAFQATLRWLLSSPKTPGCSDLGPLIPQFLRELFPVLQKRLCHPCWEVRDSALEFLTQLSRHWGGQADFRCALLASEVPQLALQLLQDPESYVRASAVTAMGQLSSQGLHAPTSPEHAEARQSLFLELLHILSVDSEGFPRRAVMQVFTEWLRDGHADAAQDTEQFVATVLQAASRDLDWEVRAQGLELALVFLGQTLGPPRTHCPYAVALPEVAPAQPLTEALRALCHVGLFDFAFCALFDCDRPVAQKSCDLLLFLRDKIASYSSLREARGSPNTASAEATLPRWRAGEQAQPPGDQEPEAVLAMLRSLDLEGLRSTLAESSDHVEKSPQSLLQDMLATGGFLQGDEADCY
inactive: [1] 0.05 | [2] -0.01 | [3] -0.052 | [4] 0.006 | [5] 0.026 | [6] 0.03 | [7] -0.075 | [8] 0.003 | [9] -0.013 | [10] -0.013

ATG10 (UniProt Q9H0Y0)
UniProt Q9H0Y0, sequence (Q9H0Y0 whole entry, looked up): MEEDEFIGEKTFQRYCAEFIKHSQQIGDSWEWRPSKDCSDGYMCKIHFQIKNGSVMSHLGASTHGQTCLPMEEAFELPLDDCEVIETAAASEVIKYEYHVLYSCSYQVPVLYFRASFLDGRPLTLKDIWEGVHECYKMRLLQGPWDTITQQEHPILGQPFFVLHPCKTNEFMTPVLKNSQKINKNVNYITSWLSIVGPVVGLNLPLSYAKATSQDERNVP
inactive: [1] 0.062 | [2] 0.043 | [3] -0.011 | [4] -0.012 | [5] -0.01 | [6] 0.035 | [7] 0.086 | [8] -0.004 | [9] -0.004 | [10] 0.022

ATXN2 (UniProt Q99700)
inactive: [1] 0.007 | [2] -0.015 | [3] 0.063 | [4] -0.006 | [5] -0.041 | [6] -0.005 | [7] -0.022 | [8] 0.026 | [9] 0.014 | [10] 0.016

CCNH (UniProt P51946)
inactive: [1] 0.018 | [2] -0.018 | [3] 0.074 | [4] -0.055 | [5] -0.029 | [6] 0 | [7] -0.021 | [8] -0.047 | [9] 0.012 | [10] -0.005

CAD (UniProt P27708)
inactive: [1] 0.013 | [2] 0.003 | [3] -0.015 | [4] 0.032 | [5] 0.013 | [6] -0.006 | [7] -0.008 | [8] -0.002 | [9] 0.011 | [10] -0.004

ATP13A1 (UniProt Q9HD20)
inactive: [1] 0.02 | [2] -0.09 | [3] -0.153 | [4] 0.024 | [5] -0.026 | [6] 0.02 | [7] -0.054 | [8] -0.04 | [9] 0.033 | [10] 0.015

ATM (UniProt Q13315)
inactive: [1] 0.02 | [2] -0.031 | [3] -0.02 | [4] -0.064 | [5] -0.052 | [6] -0.001 | [7] 0.043 | [8] -0.016 | [9] -0.042 | [10] 0.007

CHD1L (UniProt Q86WJ1)
inactive: [1] -0.017 | [2] 0.007 | [3] -0.028 | [4] 0.036 | [5] 0.031 | [6] -0.014 | [7] -0.054 | [8] -0.012 | [9] 0.013 | [10] 0.003

CAPNS1 (UniProt P04632)
UniProt P04632, sequence (P04632 whole entry, looked up): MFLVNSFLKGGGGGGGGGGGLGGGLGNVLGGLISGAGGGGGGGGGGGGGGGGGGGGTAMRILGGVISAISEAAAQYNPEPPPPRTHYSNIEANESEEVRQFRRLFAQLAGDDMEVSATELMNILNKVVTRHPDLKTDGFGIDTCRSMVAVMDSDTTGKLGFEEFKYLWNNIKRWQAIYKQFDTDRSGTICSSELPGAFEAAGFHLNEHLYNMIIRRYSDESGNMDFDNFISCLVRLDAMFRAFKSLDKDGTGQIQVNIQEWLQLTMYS
inactive: [1] -0.066 | [2] 0.001 | [3] -0.023 | [4] 0.025 | [5] 0.006 | [6] -0.008 | [7] 0.082 | [8] -0.007 | [9] -0.039 | [10] -0.005

C19orf54 (UniProt Q5BKX5)
inactive: [1] -0.012 | [2] 0.042 | [3] 0.035 | [4] -0.025 | [5] 0.019 | [6] -0.004 | [7] 0.022 | [8] -0.012 | [9] -0.012 | [10] 0.054

CARD9 (UniProt Q9H257)
inactive: [1] 0.035 | [2] -0.024 | [3] -0.029 | [4] -0.02 | [5] -0.024 | [6] -0.009 | [7] 0.033 | [8] 0.015 | [9] -0.003 | [10] 0.017

CAPN15 (UniProt O75808)
UniProt O75808, sequence (O75808 whole entry, looked up): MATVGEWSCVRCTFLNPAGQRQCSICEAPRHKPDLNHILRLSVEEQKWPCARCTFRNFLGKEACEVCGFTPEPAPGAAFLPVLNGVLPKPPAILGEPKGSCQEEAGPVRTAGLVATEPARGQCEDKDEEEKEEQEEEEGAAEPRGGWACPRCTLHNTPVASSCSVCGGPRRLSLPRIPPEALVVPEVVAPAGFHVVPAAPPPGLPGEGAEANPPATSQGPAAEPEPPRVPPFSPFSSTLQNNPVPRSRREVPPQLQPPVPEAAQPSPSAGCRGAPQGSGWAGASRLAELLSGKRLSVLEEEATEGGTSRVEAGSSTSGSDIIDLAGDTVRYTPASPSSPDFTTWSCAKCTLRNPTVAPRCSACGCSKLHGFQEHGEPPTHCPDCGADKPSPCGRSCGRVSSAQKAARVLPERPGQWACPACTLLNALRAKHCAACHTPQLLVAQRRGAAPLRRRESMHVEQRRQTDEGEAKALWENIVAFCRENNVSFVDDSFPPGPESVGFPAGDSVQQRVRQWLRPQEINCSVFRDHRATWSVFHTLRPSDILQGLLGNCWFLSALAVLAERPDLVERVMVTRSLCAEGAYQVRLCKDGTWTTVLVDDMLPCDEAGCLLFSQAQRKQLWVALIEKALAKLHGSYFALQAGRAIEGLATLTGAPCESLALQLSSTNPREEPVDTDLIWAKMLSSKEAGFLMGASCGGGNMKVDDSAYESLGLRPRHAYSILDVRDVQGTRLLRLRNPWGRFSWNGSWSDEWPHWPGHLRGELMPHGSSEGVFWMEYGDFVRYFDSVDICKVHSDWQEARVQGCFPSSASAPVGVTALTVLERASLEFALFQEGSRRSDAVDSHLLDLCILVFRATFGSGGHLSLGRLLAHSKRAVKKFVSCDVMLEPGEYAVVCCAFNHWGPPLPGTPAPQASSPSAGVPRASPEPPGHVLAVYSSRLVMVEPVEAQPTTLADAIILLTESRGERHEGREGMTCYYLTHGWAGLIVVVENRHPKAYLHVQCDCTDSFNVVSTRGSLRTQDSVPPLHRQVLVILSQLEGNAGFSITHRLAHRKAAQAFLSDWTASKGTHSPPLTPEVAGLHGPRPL
inactive: [1] 0.01 | [2] 0.187 | [3] -0.011 | [4] -0.028 | [5] -0.104 | [6] -0.05 | [7] 0.026 | [8] 0.019 | [9] 0.031 | [10] 0.01

CARS isoform 3 (UniProt P49589)
inactive: [1] 0.008 | [2] -0.029 | [3] 0.018 | [4] -0.018 | [5] -0.006 | [6] 0.022 | [7] -0.032 | [8] -0.024 | [9] 0.015 | [10] 0.001

CAMKK1 isoform 2 (UniProt Q8N5S9)
inactive: [1] -0.037 | [2] 0.042 | [3] -0.003 | [4] -0.085 | [5] 0.043 | [6] -0.01 | [7] 0.042 | [8] -0.076 | [9] -0.069 | [10] 0.001

ATP6V0A2 (UniProt Q9Y487)
UniProt Q9Y487, sequence (Q9Y487 whole entry, looked up): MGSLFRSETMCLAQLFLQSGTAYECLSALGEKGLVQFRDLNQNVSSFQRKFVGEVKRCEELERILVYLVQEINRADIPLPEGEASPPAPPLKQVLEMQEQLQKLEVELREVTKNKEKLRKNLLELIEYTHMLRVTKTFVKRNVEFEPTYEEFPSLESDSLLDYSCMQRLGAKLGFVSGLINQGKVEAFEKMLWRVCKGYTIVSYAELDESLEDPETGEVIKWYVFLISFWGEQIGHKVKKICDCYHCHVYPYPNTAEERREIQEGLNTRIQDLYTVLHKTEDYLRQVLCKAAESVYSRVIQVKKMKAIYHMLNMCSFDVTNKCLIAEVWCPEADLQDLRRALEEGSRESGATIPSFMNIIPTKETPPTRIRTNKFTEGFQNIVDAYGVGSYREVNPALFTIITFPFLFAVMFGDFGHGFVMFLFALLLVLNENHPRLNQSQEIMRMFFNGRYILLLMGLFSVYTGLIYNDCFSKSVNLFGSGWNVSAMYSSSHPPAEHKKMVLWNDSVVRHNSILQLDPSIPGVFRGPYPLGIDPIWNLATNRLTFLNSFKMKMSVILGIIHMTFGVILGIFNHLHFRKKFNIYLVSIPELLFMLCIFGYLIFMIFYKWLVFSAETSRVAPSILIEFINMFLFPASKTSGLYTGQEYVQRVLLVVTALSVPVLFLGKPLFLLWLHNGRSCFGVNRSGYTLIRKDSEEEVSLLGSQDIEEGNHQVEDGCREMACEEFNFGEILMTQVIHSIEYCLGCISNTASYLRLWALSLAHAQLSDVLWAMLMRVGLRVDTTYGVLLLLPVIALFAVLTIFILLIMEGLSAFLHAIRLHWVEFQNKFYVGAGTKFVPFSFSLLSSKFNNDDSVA
inactive: [1] 0.026 | [2] 0.027 | [3] 0.044 | [4] -0.006 | [5] 0.035 | [6] 0.004 | [7] -0.024 | [8] -0.012 | [9] 0 | [10] 0.042

ATG7 (UniProt O95352)
UniProt O95352, sequence (O95352 whole entry, looked up): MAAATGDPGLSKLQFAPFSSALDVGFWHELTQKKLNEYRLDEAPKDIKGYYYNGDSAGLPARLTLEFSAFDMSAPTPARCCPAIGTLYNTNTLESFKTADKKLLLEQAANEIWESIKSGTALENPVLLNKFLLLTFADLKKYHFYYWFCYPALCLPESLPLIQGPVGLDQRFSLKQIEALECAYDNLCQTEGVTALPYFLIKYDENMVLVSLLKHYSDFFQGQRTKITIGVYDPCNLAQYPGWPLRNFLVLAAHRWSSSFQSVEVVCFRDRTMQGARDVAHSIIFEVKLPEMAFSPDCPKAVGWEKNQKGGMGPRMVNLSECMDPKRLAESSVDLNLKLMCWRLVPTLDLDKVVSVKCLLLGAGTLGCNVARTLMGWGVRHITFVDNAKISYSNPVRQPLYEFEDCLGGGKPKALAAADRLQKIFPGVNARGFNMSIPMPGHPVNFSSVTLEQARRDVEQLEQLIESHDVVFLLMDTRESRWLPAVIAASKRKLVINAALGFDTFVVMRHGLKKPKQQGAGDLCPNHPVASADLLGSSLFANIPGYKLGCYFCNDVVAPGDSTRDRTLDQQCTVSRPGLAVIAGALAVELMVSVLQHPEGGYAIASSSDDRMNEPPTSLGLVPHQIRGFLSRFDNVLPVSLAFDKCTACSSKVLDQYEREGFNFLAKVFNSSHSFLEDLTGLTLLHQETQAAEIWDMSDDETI
inactive: [1] 0.03 | [2] 0.113 | [3] 0.035 | [4] 0.001 | [5] 0.015 | [6] -0.003 | [7] -0.06 | [8] -0.028 | [9] 0.032 | [10] 0.017

CALM2 (UniProt P0DP24)
inactive: [1] -0.089 | [2] 0.042 | [3] 0.062 | [4] 0.028 | [5] -0.117 | [6] 0.094 | [7] 0.001 | [8] 0.039 | [9] 0.118 | [10] 0.221

BOLA2 (UniProt Q9H3K6)
UniProt Q9H3K6, sequence (Q9H3K6 whole entry, looked up): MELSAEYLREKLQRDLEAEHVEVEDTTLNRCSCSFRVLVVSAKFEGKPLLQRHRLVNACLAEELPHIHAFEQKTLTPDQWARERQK
inactive: [1] 0.008 | [2] 0.078 | [3] -0.112 | [4] -0.007 | [5] 0.032 | [6] 0.01 | [7] 0.039 | [8] 0.034 | [9] 0.006 | [10] 0.013

CDK1 (UniProt P06493)
UniProt P06493, sequence (P06493 whole entry, looked up): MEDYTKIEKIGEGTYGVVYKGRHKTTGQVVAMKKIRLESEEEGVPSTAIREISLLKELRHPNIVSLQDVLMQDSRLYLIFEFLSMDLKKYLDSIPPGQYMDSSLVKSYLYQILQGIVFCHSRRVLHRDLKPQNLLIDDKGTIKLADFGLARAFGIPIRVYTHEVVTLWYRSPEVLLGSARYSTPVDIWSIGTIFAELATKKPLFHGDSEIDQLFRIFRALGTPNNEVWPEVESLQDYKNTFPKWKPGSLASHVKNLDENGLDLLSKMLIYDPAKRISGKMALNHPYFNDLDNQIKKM
inactive: [1] -0.038 | [2] 0.046 | [3] -0.019 | [4] -0.031 | [5] -0.002 | [6] -0.01 | [7] -0.051 | [8] -0.007 | [9] -0.002 | [10] -0.017

CDC40 (UniProt O60508)
inactive: [1] -0.036 | [2] -0.004 | [3] -0.009 | [4] -0.037 | [5] 0.015 | [6] -0.072 | [7] -0.059 | [8] -0.023 | [9] -0.035 | [10] 0.117

C1orf112 (UniProt Q9NSG2)
inactive: [1] -0.053 | [2] 0.015 | [3] 0.079 | [4] -0.008 | [5] -0.057 | [6] 0.026 | [7] 0 | [8] -0.046 | [9] 0.054 | [10] -0.034

C16orf70 (UniProt Q9BSU1)
active: [4] 0.271
inactive: [1] 0.023 | [2] 0.194 | [3] -0.06 | [5] 0.033 | [6] -0.128 | [7] -0.193 | [8] 0.016 | [9] 0.055 | [10] -0.021

CENPQ (UniProt Q7L2Z9)
inactive: [1] -0.064 | [2] -0.011 | [3] 0.057 | [4] 0.098 | [5] 0.078 | [6] 0.016 | [7] 0.033 | [8] -0.069 | [9] 0.111 | [10] -0.012
